# Test results: PubChem BioAssay
# “And” between values parts separate entries of the source, which are not always exact repeats. Identical values can stand only once. The source made the active and inactive calls. Unless noted, no stated cut-off is given here; in the data, active means inhibition above about 80%; inactive means the rest.
# Columns and labels:
# [1] = viability loss with induced miR-34 in A549 – imaging, A549 dox-inducible miR-34, nuclei and caspase counts, primary screen (AID 1347080;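 active means compounds whose cell count with miR-34 switched on is under 0.7 times the count with it off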); conditions: A549 miR-34 inducible, Hoechst nuclei count, 48 h
# [2] = MELAS cybrid and Rieske KO viability enhancers – cell-based, MELAS cybrids, Rieske KO mouse fibroblasts, CellTiter-Glo, primary screen (AID 1508586;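 active means mean z-score across replicates of 1.96 or higher in either the MELAS or the Rieske mutant cell line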;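 further: z relative to plate mean and SD of compound and empty wells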); conditions: low glucose
# [3] = growth inhibition, single agent or in combination, cell-based, chromothripsis tumors, cisplatin or BGB combos (AID 1671449); conditions: LFS_MB_P medulloblastoma cells;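 further: cells exposed for 96 hours; 0% = vehicle DMSO and 100% = killing by high DMSO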
# [4] = growth inhibition, single agent and combos, cell-based, chromothripsis tumors, cisplatin or BGB combos (AID 1671450); conditions: HDN33 neuroblastoma cells, stronger effect = higher value;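 further: cells exposed to compound for four days; 0% = vehicle DMSO and 100% = cell killing by high DMSO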
# [5] = growth inhibition, single agents and combos, ICB984, cell-based, cisplatin or BGB combos, synergistic combos for chromothripsis tumors (AID 1671451; call rule not given here;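 further: cells exposed for 96 hours before readout; 0% = vehicle DMSO and 100% = killing by high DMSO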); conditions: ICB984 medulloblastoma cells, drug combinations, stronger effect = higher value
# [6] = growth inhibition, single agents and combos, LFS_MB_1R, cell-based, cisplatin or BGB combos, synergistic combos for chromothripsis tumors (AID 1671452); conditions: LFS_MB_1R medulloblastoma cells, stronger effect = higher value;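 further: cells exposed for 96 hours before readout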
# [7] = growth inhibition, single agents and combos, HTB85, cell-based, BGB or cisplatin IC20 combos, synergistic combos for chromothripsis tumors (AID 1671453); conditions: HTB85 osteosarcoma cells, drug combinations, stronger effect = higher value;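 further: cells exposed for 96 hours before readout; 0% = vehicle DMSO and 100% = high DMSO killing control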
# [8] = growth inhibition, single agents and combos, CRL2098, cell-based, BGB or cisplatin IC20 combos, synergistic combos for chromothripsis tumors (AID 1671454); conditions: CRL2098 osteosarcoma cells, drug combinations, stronger effect = higher value;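 further: cells exposed for 96 h before readout; 0% = vehicle DMSO and 100% = killing by high DMSO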
# [9] = growth inhibition, single agents and combos, HD-MB03, cell-based, BGB or cisplatin IC20 combos, synergistic combos for chromothripsis tumors (AID 1671455; in the data active means inhibition above about 83%;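 further: 0% = vehicle DMSO and 100% = high DMSO as cytotoxic control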); conditions: HD-MB03 medulloblastoma cells, stronger effect = higher value
# [10] = growth inhibition, single agents and combos, UWB1.289, cell-based, BGB or cisplatin combos, synergistic combos for chromothripsis tumors (AID 1671456); conditions: UWB1.289 ovarian carcinoma cells, stronger effect = higher value;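 further: cells exposed to compound for four days; 0% = vehicle DMSO and 100% = killing by high DMSO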
# [11] = growth inhibition, single agents and combos, LFS_MB_2R, cell-based, cisplatin combos, synergistic combos for chromothripsis tumors (AID 1671457); conditions: LFS_MB_2R medulloblastoma cells, stronger effect = higher value;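 further: cells exposed to compound for four days before readout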
# [12] = growth inhibition, MDA-MB-436, cell-based, BGB or cisplatin combos, synergistic combos for chromothripsis tumors (AID 1671458; call rule not given here;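 further: cells exposed for 96 hours; 0% = vehicle DMSO and 100% = killing by high DMSO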); conditions: MDA-MB-436 breast carcinoma growth inhibition, drug combinations, stronger effect = higher value
# [13] = UWB1.289_BRCA1 ovarian cancer growth, cell-based, BGB or cisplatin combinations (AID 1671459); conditions: UWB1.289 BRCA1 ovarian carcinoma, drug combinations, stronger effect = higher value
# [14] = drug combination toxicity in non-malignant astrocytes – cell-based, BGB or cisplatin IC20 combos, cytotoxicity control for chromothriptic childhood tumor combination screen (AID 1671460); conditions: Human astrocytes, viability inhibition, drug combinations, at 0.5 µM, stronger effect = higher value;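 further: cells exposed to compounds for 96 hours before viability readout; 0% = vehicle and 100% = killing control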
# [15] = BT084 cell growth, single and combined drugs, ICGC_MB145, cisplatin and BGB IC40 combos (AID 1671461); conditions: BT084 medulloblastoma cells, drug combinations, stronger effect = higher value;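 further: cells exposed to drugs for 96 hours; 0% = vehicle DMSO and 100% = high DMSO full killing control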
# [16] = RCMB18 cell growth, single agent and combined, cisplatin and BGB IC40 combos (AID 1671462); conditions: RCMB18 medulloblastoma cells, stronger effect = higher value;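 further: cells exposed to compound for four days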
# [17] = CRL1545 cell growth, single agent and combined, cisplatin and BGB IC20 combos (AID 1671464); conditions: CRL1545 osteosarcoma cells, stronger effect = higher value;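 further: cells exposed to compound for 96 hours before readout; 0% = vehicle DMSO and 100% = high DMSO killing control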
# [18] = measured here: combination with BGB IC40, at 0.05 µM
# [19] = measured here: with BGB IC20 combination, at 0.5 µM
# [20] = measured here: with cisplatin IC20 combination, at 0.5 µM
# [21] = measured here: combination with cisplatin, at 0.5 µM
# [22] = measured here: combination with cisplatin, at 5 µM
smiles,measurement,setting,value
Nc1ccn(C2OC(CO)C(O)C2(F)F)c(=O)n1 (centres undefined),fold change,"[1]; stronger effect = lower value, cell number ratio, induced over uninduced",1.02 (inactive)
same,fold change,[1]; measured here: relative caspase fold change +Dox/-Dox,0.857
same,cell count,"[1]; measured here: total cells with miR-34 induction, stronger effect = lower value",1840
same,cell count,[1]; measured here: total cells without miR-34 induction,1810
same,z-score,"[2]; MELAS cybrid survival, CellTiter-Glo 48 h, stronger effect = higher value",2.35 (active)
same,z-score,"[2]; Rieske KO mouse fibroblast survival, CellTiter-Glo 72 h",-0.225
same,inhibition,"[3]; at 0.5 µM, stronger effect = higher value",12.8% (inactive) and -24.1% (inactive) and -14.5% (inactive)
same,inhibition,"[3]; measured here: combination with BGB IC20, at 0.005 µM",-8.46% and 7.63% and 14%
same,inhibition,"[3]; measured here: combination with BGB IC40, at 0.005 µM",-8.25% and -29.3% and -2.14%
same,inhibition,[3]; [18],-22.1% and -15.3% and -25.2%
same,inhibition,"[3]; measured here: combination with cisplatin, at 0.5 µM, stronger effect = higher value",91.7% and -25.4% and 35.7%
same,inhibition,"[3]; measured here: combination with cisplatin, at 5 µM, stronger effect = higher value",65.8% and 67.6% and 88%
same,inhibition,"[4]; BGB combo, at 5 µM",86.4% and 89.9% and 88.8%
same,inhibition,[4]; at 0.5 µM,87.6% (active) and 87.3% (active) and 83.2% (active)
same,inhibition,"[4]; cisplatin combo, at 5 µM",81.7% and 86.5% and 82.8%
same,inhibition,[4]; [19],88.2% and 89.8% and 84.6%
same,inhibition,[4]; [20],86.2% and 82.4% and 79.7%
same,inhibition,"[4]; single agent, at 5 µM",88.8% and 90% and 87.7%
same,inhibition,"[5]; BGB IC20 combo, at 0.005 µM",-3.49% and -7.36% and -23.1%
same,inhibition,"[5]; BGB IC40 combo, at 0.005 µM",-5.04% and 4.53% and 16%
same,inhibition,"[5]; BGB IC40 combo, at 0.05 µM",26% and 33.4% and 30.2%
same,inhibition,[5]; at 0.5 µM,-22.9% (inactive) and -37.1% (inactive) and -18.5% (inactive)
same,inhibition,"[5]; cisplatin combo, at 0.05 µM",26% and 30.8% and 27.7%
same,inhibition,"[5]; cisplatin combo, at 0.5 µM",-43.1% and -45% and -7.88%
same,inhibition,"[5]; cisplatin combo, at 5 µM",-24% and -19.7% and -23.1%
same,inhibition,"[5]; measured here: 5 uM single agent, at 5 µM",-32.2% and -6.79% and -21%
same,inhibition,[6]; at 0.5 µM,-17.1% (inactive) and -7.38% (inactive) and 7.19% (inactive)
same,inhibition,[6]; [18],-7.29% and 0.139% and -43.6%
same,inhibition,[6]; [21],49.7% and 24.2% and 32.2%
same,inhibition,[6]; [22],66.7% and 77.2% and 68.3%
same,inhibition,[7]; at 0.5 µM,86.6% (active) and 90.3% (active) and 89.1% (active)
same,inhibition,"[7]; measured here: with BGB IC20, at 0.5 µM",76.2% and 85.7% and 83.4%
same,inhibition,"[7]; measured here: with BGB IC20, at 5 µM",72.1% and 73.5% and 75.1%
same,inhibition,"[7]; measured here: with cisplatin IC20, at 0.5 µM",91.2% and 91.9% and 89.4%
same,inhibition,"[7]; measured here: with cisplatin IC20, at 5 µM",90.4% and 93.2% and 92.8%
same,inhibition,"[7]; single agent, at 5 µM",92.2% and 93.6% and 92.8%
same,inhibition,[8]; at 0.5 µM,68.5% (inactive) and 65.4% (inactive) and 40.8% (inactive)
same,inhibition,"[8]; measured here: combination with BGB at IC20, at 0.5 µM",53% and 49.8% and 5.09%
same,inhibition,"[8]; measured here: combination with cisplatin at IC20, at 0.5 µM",70.5% and 84.6% and 51.6%
same,inhibition,[9]; at 0.5 µM,92.5% (active) and 91.3% (active)
same,inhibition,"[9]; measured here: combo with BGB at IC20, at 0.5 µM",87.4% and 87.6% and 86.6%
same,inhibition,"[9]; measured here: combo with cisplatin at IC20, at 0.5 µM",96.8% and 96.7% and 96%
same,inhibition,[10]; at 0.5 µM,36.9% (inactive) and 40.6% (inactive) and 36.4% (inactive)
same,inhibition,"[10]; measured here: inhibition with BGB combination, at 0.05 µM",-8.95% and 6.66% and -8.78%
same,inhibition,"[10]; measured here: inhibition with cisplatin combination, at 0.05 µM",34.8% and 31% and 33.4%
same,inhibition,[11]; at 0.5 µM,-9.87% (inactive) and -8.63% (inactive) and -0.27% (inactive)
same,inhibition,[11]; [21],22.8% and 20.6% and 41.7%
same,inhibition,[11]; [22],40.3% and 52.4% and 57.5%
same,inhibition,[12]; at 0.5 µM,67.3% (inactive) and 69.9% (inactive) and 70.3% (inactive)
same,inhibition,"[12]; measured here: BGB combination, at 0.5 µM",56.1% and 61.1% and 59%
same,inhibition,"[12]; measured here: BGB combination, at 5 µM",58% and 56% and 66.5%
same,inhibition,"[12]; measured here: cisplatin combination, at 0.5 µM",71.9% and 76.1% and 74.4%
same,inhibition,"[12]; measured here: cisplatin combination, at 5 µM",77.8% and 78.1% and 78.7%
same,inhibition,"[13]; BGB combination, concentration series, at 5 µM",71.1% and 55.2% and 80.4%
same,inhibition,[13]; at 0.5 µM,43.5% (inactive) and 49.4% (inactive) and 43.9% (inactive)
same,inhibition,"[13]; cisplatin combination, concentration series, at 5 µM",101% and 97.9% and 125%
same,inhibition,[14],70% (inactive) and 73.6% (inactive) and 72.6% (inactive)
same,inhibition,[14]; measured here: combo with BGB IC20,71.3% and 72.2% and 72.3%
same,inhibition,[14]; measured here: combo with cisplatin IC20,58.6% and 65% and 62%
same,inhibition,[15]; at 0.5 µM,-11% (inactive) and -2.39% (inactive) and 3.77% (inactive)
same,inhibition,"[15]; cisplatin combination, at 0.5 µM",30.6% and 26.6% and 14.1%
same,inhibition,"[15]; cisplatin combination, at 5 µM",52.1% and 55.8% and 69.2%
same,inhibition,"[15]; measured here: BGB IC40 combination 0.05 uM, at 0.05 µM",-18.1% and -16.5% and -27.6%
same,inhibition,"[15]; single agent, at 5 µM",11.1% and 16.6% and 14.7%
same,inhibition,[16]; at 0.5 µM,5.91% (inactive) and 3.99% (inactive) and 14.1% (inactive)
same,inhibition,"[16]; cisplatin combo, at 5 µM",85.9% and 82.9%
same,inhibition,"[16]; measured here: BGB IC40 combination, at 0.05 µM",-10.4% and -39% and -30%
same,inhibition,[16]; [21],68.2% and 64.5% and 57.4%
same,inhibition,"[16]; single agent, at 5 µM",10.1% and 16.5% and 18.8%
same,inhibition,[17]; at 0.5 µM,65.3% (inactive) and 70.4% (inactive) and 61.5% (inactive)
same,inhibition,[17]; [19],73.4% and 66.6% and 67.9%
same,inhibition,[17]; [20],61.3% and 72.3% and 57.7%
same,inhibition,"[17]; single agent, at 0.05 µM",71.8% and 61.1% and 53.4%
same,inhibition,"[17]; single agent, at 5 µM",87.7% and 91.1% and 81.7%
